# Most compounds without a hit are left out; they make up all but 3.7% or so of the library.
# FMDV antiviral: blocks foot and mouth disease virus; AID 1159524; actives 1.2% (n = 410,000); Potency, µM (series often up to 57.9 µM), for the others: at the top dose activity change, negative = inhibition, most hits filed as inhibitors; FMDV antiviral cell-based qHTS; calls by dose curve; tested in HEK293T cells; also: read-out not given here; nearly all actives have a fitted effect of over 45% in size
# TbPYK inhibitor: T. brucei pyruvate kinase inhibition. actives 0.12% (n = 410,000). AID 624173. Potency, µM (highest dose often 76.8 µM), for inactives: top-dose activity, negative = inhibition, most hits filed as inhibitors. TbPYK enzyme, Kinase-Glo Plus ATP luminescence, 45 min; also: nearly all actives have a fitted effect of over 50% in size
#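 Luminescent Kinase-Glo Plus end-point after 45 min room-temperature reaction of T. brucei pyruvate kinase started with 130 uM ADP (final). Buffer TEA 50 mM pH 7.2 with KCl, MgCl2, BSA, Tween-20; titration-based qHTS with fitted concentration-effect curves.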
# RE007 growth inh: less growth of the S. pombe RE007 Vpr strain; S. pombe RE007 Vpr strain, BacTiter-Glo ATP luminescence, 24 h; Potency, µM (doses to about 92.2 µM), without a hit: at the top dose activity change, negative = less growth, actives largely listed as inhibitors; actives 0.21% (n = 360,000); AID 651644; active = well fitted falling curve with a large enough effect; inconclusive = small, poorly fitted or top-dose-only effect; inactive = no such curve, though single readings can be large or run the other way; also: nearly all actives have a fitted effect of over 50% in size
#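 Fission yeast strain RE007, carrying one chromosomally integrated HIV-1 vpr copy, was seeded at OD 0.01 in PMG+AL medium with 23 nL pinned compound. After 24 h at 30 °C and 99% humidity, viability was read by BacTiter-Glo luminescence.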
# Sm TGR block: inhibitors of Schistosoma mansoni thioredoxin glutathione reductase. AID 485364. purified TGR, DTNB reduction, TNB absorbance 405 nm. actives 3% (n = 360,000). Q962Y6. Potency, µM (titrated, usually from 114 µM), inactives show at the top dose activity change, negative = inhibition, actives largely listed as inhibitors; also: nearly all actives have a fitted effect of over 60% in size
#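 TGR 20 nM + NADPH 100 uM (dispensed conc.), cpd preinc 15 min RT; start with NADPH (500 uM addition) then DTNB (15 mM addition). Kinetic TNB absorbance, 405 nm filter. Four-parameter Hill fit across titration.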
# An asterisk follows results filed as active; ? = inconclusive; . = no result shown; ! = not active in a repeat; [ ] = remark or other dose. Unless noted, calls follow the shape of the dose curve; as a rule, active = well fitted curve in the direction sought with a large enough effect; inconclusive = small, poorly fitted or top-dose-only effect, or another doubt; inactive = no such curve, though single readings can be large; an effect the other way counts as inactive or inconclusive. % is scaled to controls: 0 for no effect and ±100 for the full control effect; potency is read from the fitted curve at half-maximal effect.
SMILES,FMDV antiviral,TbPYK inhibitor,RE007 growth inh,Sm TGR block
O=C(Oc1ccc(N(C(=O)c2ccncc2)S(=O)(=O)c2ccc(F)cc2)cc1)c1ccncc1,-14%,-8%,1%,28µM*
COc1cc(NC(=O)Cn2nnc(-c3ccc(C(F)(F)F)cc3)n2)c(C(=O)O)cc1OC,23%,-7%,.,8%
O=C(NCC1(N2CCOCC2)CCCC1)c1cnn(-c2ncc3c(n2)-c2ccccc2CC3)c1C1CC1,0%,.,.,.
CCOC(=O)C1CCCN(c2nc(C)nc3c2oc2ccccc23)C1 (configuration not stated),22µM*,4%,5%,6%
O=C(CCS(=O)(=O)c1ccccc1)N(Cc1cccnc1)c1nc2c(Cl)cccc2s1,-9%,2%,.,1.6µM*
COC1C=CC=C(C)C(=O)NC2=CC(=O)C(N)=C(CC(C)CC(OC)C(O)C(C)C=C(C)C1OC(N)=O)C2=O (configuration not stated),10µM*,-3%,6%,.
O=C(O)CCn1cc(C=C2C(=O)NC(=S)NC2=O)c(-c2cccc(Cl)c2)n1,-14%,11µM*,10%,32µM*
CCN(CCCNC(=O)CN1N=C(c2ccccc2)CCC1=O)c1ccccc1,-8%,-7%,.,-11%
COc1ccc(C(=O)CCC(=O)Nc2ccc(OC)c(Cl)c2)cc1,0%,3%,.,3%
CCN(CC)Cc1oc(-c2ccccc2)cc1C(=O)O,-9%,6%,0%,50µM*
CCOC(=O)c1ccc(NC(=O)Cn2nnc(-c3ccccc3F)n2)cc1,0%,-6%,-9%,-22%
O=C1C=CC(=O)N1c1cccc(-c2ccccc2)c1,-4%,5µM*,2.5µM*,0.71µM*
CCCSc1ncc(Cl)c(C(=O)Nc2scc(-c3ccc(C)cc3)c2C(=O)OCC)n1,15%,3%,.,1%
COc1ccc(NC(=O)NCC2CCN(Cc3ccccc3F)CC2)c(OC)c1,16%,-1%,.,5%
O=C(Nc1ccc2oc(-c3cccnc3)nc2c1)c1ccc([N+](=O)[O-])o1,-27%,-3%,-6%,.
COc1ccc(/C=C/c2c([N+](=O)[O-])c(=O)n(C)c(=O)n2C)cc1OC,.,-14%,7%,8%
Cc1cc(O)c(C(c2ccccc2)N2CCN(c3ccc(F)cc3)CC2)c(=O)n1Cc1ccco1 (configuration not stated),0%,3%,.,3.5µM*
Cc1nnc(NC(=O)CSc2ccc(-c3ccco3)nn2)s1,12%,-21%,13%,14µM*
COc1cc2c(cc1OC)C(c1ccc(-c3cc(Cl)ccc3Cl)o1)=NCC2,18µM*,-5%,0%,-4%
CCOc1c(C=C(C#N)C#N)c2ccccc2n1CC,?,-11%,-5%,28µM*
Cc1cc(C)cc(Nc2cc(C(=O)NCc3ccccc3)c3ccccc3n2)c1,12%,2%,.,35µM*
CCc1ccc2occ(CC(=O)Nc3sc4c(c3C(=O)OC)CCC4)c2c1,-17%,3%,.,2%
COC(=O)CCn1c(C)cc(C(=O)COc2ccccc2C(N)=O)c1C,16µM*,3%,7%,-13%
COc1cc2c(cc1OC)CN(Cc1ccccc1)CC2,-18%,-8%,8%,10%
Cc1ccc(C(=O)Nc2cccc(C(=O)OCc3cc(=O)n4c5c(sc4n3)CCCC5)c2)cc1,-19%,-4%,.,1%
SMILES,FMDV antiviral,TbPYK inhibitor,RE007 growth inh,Sm TGR block
c1ccc(-n2cnnn2)cc1,.,-2%,.,.
CCOc1ccccc1C(=O)N1CCc2cc(OC)c(OC)cc2C1COc1ccc2c(C)cc(=O)oc2c1 (configuration not stated),-25%,-5%,.,-2%
COc1ccc(C(=O)N(c2ccc(C)cc2)S(=O)(=O)c2ccc(C)cc2)cc1,8%,-2%,.,0%
CCOc1ccc(C(C)=O)cc1COc1cccnc1[N+](=O)[O-],6%,-7%,-17%,35µM*
CCN1CCN(Cc2c(O)ccc3oc(C)c(C(=O)Nc4cccc(C(F)(F)F)c4)c23)CC1,0%,4%,.,4%
Cc1ccc(CNc2ncnc3c2c(-c2ccccc2)cn3-c2cccc(Cl)c2)cc1,-26%,4%,.,0%
O=C(/C=C/c1ccc([N+](=O)[O-])cc1)c1cccs1,2%,-1%,-7%,-6%
Cc1nn(C(=O)c2ccccc2)c(C)c1S(=O)(=O)N1CCOCC1,9%,-2%,.,-28%
COC(CN(C)C(=O)c1ccc(CS(=O)(=O)c2ccccc2C)o1)OC,-1%,-6%,18%,50µM*
O=C(CCNc1ccc(Br)cc1)c1cccc([N+](=O)[O-])c1,11%,-18%,?,0.4µM*
Cc1ccc(Nc2nc(N)nc(CCl)n2)c(C)c1,16%,-3%,-6%,32µM*
Cn1c(Nc2ccc(Cl)cc2)cc(=O)n(C)c1=O,-14%,-4%,2%,20µM*
COc1cccc(N2C(=O)NC(=O)/C(=C/c3ccc4c5c(cccc35)CC4)C2=O)c1,.,.,.,25µM*
O=C(N/N=C/c1ccc2c(c1)OCO2)c1cc(-c2ccco2)nc2ccccc12,0%,-3%,-5%,-20%
O=C(CCC1N=C2c3ccccc3N=C(SCc3cccc(F)c3)N2C1=O)NCc1ccc(F)cc1 (configuration not stated),?,2%,.,-1%
Cc1ccc(Nc2c(-c3ccc(C)o3)nc3cnccn23)cc1,7%,-24%,7.9µM*!,10µM*
COc1ccc(CC(=O)Nc2cccc(-c3ccc4nnc(C)n4n3)c2)cc1OC,20µM*,-3%,3%,0%
C#CCN(C[C@@H]1[C@@H](OC(=O)NCc2ccco2)[C@@H](OC(=O)NCc2ccco2)Cn2c(=O)n(CCCCCC)c(=O)n21)S(=O)(=O)c1ccc(C)cc1,28µM*,-1%,4%,.
Cc1ccccc1C1(CC(=O)N2CCCC(C)C2)CC(=O)N(Cc2cccnc2)C1=O (configuration not stated),6%,.,.,.
O=C(O)C1C2C=CC(O2)C1C(=O)NCCC1=CCCCC1 (configuration not stated),-14%,2%,-1%,22µM*
N#CC(C#N)=C1C=CC=CN1/C(=C\c1ccco1)C(=O)c1ccc(Cl)cc1,?,?,-1%,1.4µM*
Cc1ccc(NC(=S)N(CCCN2CCCC2)Cc2cccn2Cc2ccc(Cl)cc2)cc1C,?,3%,-3%,3%
Cc1cnc(-n2ncc(C(=O)N(C)Cc3cccc4ncccc34)c2C(C)C)nc1-c1ccc(F)cc1,-17%,.,.,.
CC(=O)/C(N=Nc1ccc2c(c1)OCO2)=C(\C)O,37%,-2%,-12%,1%
COc1nnc(-c2ccc(N3CCCCC3)c(NC(=O)c3ccccc3)c2)c2ccccc12,8.9µM*,2%,.,6%
Cc1nnc(C(C)C)n1C1C[C@H]2CC[C@@H](C1)N2CC[C@H](NC(=O)C1CCC(F)(F)CC1)c1ccccc1 (some centres not stated),.,2%,.,.
COc1ccc(CN2CCN(c3ccccc3F)CC2)cc1O,-22%,8%,7%,12%
COc1ccccc1N(C)S(=O)(=O)c1ccc(C(=O)Nc2nc(C)cs2)cc1,28µM*,2%,-1%,-2%

# Source: PubChem
